# Experimental data published in PubChem BioAssay AID2314 (National Center for Advancing Translational Sciences (NCATS), 2010).
# In all, about 300,000 compounds went through this assay and about 37,000 (12%) were called active. No stated cut-off is given here; in the data, active means max response mostly above about 13% (no sharp cut-off); inactive means mostly below about 14%. This excerpt belongs to a sample that is enriched for actives.
# Experiment: Cycloheximide Counterscreen for Small Molecule Inhibitors of Shiga Toxin; further: read at 38.3 µM for the half of the compounds with a filed dose; 0% is about no effect
# Settings: cell reporter, cycloheximide protein synthesis inhibition counterscreen; active compounds read high
row,Compound,max response
1,CC1CCc2sc(C(=O)N/N=C/C3CCCCC3)cc2C1 (stereo unspecified),8.2% (inactive)
2,O=C(CO/N=C/c1ccccc1O)NNC(=O)c1ccccc1Cl,-2.64% (inactive)
3,COc1ccc(CN(C)C(=O)c2cc(-c3ccc(C)cc3C)nc3ccccc23)c(OC)c1OC,9.76% (active)
4,Cn1nnnc1SCC(=O)Nc1nc2ccccc2s1,28.7% (active)
5,COc1ccc(/C=C/c2noc(-c3ccccc3OC(C)=O)n2)cc1,19% (active)
6,Cc1ccc(-c2cc(C(=O)N/N=C/C=C/c3ccccc3)n[nH]2)o1,-1.74% (inactive)
7,O=C(Cc1ccsc1)N1CCN(S(=O)(=O)c2cc(C(F)(F)F)cc(C(F)(F)F)c2)CC1,-2.13% (inactive)
8,CC(=O)[C@@]12O[C@@H]1C[C@H]1[C@@H]3CC[C@H]4C[C@@H](O)CC[C@]4(C)[C@H]3CC[C@@]12C,-5.5% (inactive)
9,Cc1ccc2cc(C)c(N3CCN(c4ccc(F)cc4)CC3)nc2c1,10.1% (inactive)
10,CC(=O)c1cnc(SCCN2C(=O)c3ccccc3C2=O)nc1C,6.2% (inactive)
11,COc1ccccc1Oc1ccc(N/C=C2/CCCC2=O)cc1,15.4% (active)
12,COc1cc2c(cc1OC)C(C(=O)Nc1cc(C)c(OC)c(C)c1)CC(=O)N2 (stereo unspecified),-2.52% (inactive)
13,Cc1ccccc1CN(c1ccc(C(=O)NCC2CCCO2)cc1)S(C)(=O)=O (stereo unspecified),-5.23% (inactive)
14,Cc1ccnc(NS(=O)(=O)c2ccc(NC(=O)c3oc4ccccc4c3C)cc2)n1,1.07% (inactive)
15,CC(=O)c1cccc(NC(=O)C2CCN(C(=O)c3ccccc3Cl)CC2)c1,-2.1% (inactive)
16,Cn1c(COc2ccc(Cl)cc2)nc2ccccc2c1=O,31.5% (inactive)
17,C[C@H](NC(=O)C1CCN(S(=O)(=O)c2ccccc2)CC1)C(=O)NCc1ccccc1,-2.6% (inactive)
18,Cc1cccc(N2C(=O)N3[C@H](c4ccc(F)cc4)[C@@H]4C(=O)N(C5CCCCC5)C(=O)[C@@H]4[C@]3(Cc3ccccc3)C2=O)c1,1.33% (inactive)
19,CC(=O)NCC(=O)NC1CCCc2c1cnn2-c1ccccc1F (stereo unspecified),5.35% (inactive)
20,COC(=O)c1ccc(COC(=O)c2cnc(Cl)c(Cl)c2)cc1,34.6% (active)
21,O=C(Nc1cccc(-c2cscn2)c1)C1CCN(Cc2ccsc2)CC1,-0.646% (inactive)
22,COc1ccc(C)cc1NC(=O)c1ccc(-c2ccc(C(C)=O)cc2)o1,16% (inactive)
23,CNC(=O)c1sc(Nc2ccc(OCc3ccccc3)cc2)nc1C,10.4% (inactive)
24,COc1ccc(S(=O)(=O)N(C)C)cc1NC(=O)CSc1ncccn1,8.4% (inactive)

row,Compound,max response
1,COc1ccc(-c2onc3ccc(C(C)=O)cc23)cc1,2.44% (inactive)
2,CCN(CC)S(=O)(=O)c1ccc(C)c(NC(=O)COc2ccc(Br)cc2Cl)c1,-3.99% (inactive)
3,COc1ccc(NC(=O)CSc2nc(C)cs2)cc1,27.7% (active)
4,O=C(NCCCn1ccnc1)C1CCCN(S(=O)(=O)c2cc(Cl)ccc2Cl)C1 (stereo unspecified),-4.82% (inactive)
5,CCN1C(=O)C(CC(=O)Nc2cc(C)ccc2C)SC1=Nc1ccc(S(N)(=O)=O)cc1 (stereo unspecified),-7.73% (inactive)
6,CCc1ccc(N2CC(C(=O)Nc3ccc(S(=O)(=O)Nc4nccs4)cc3)CC2=O)cc1 (stereo unspecified),-3.18% (inactive)
7,COc1ccc(C(=O)/C=C/c2cccnc2)c(OC)c1,8.73% (inactive)
8,CCN(CC)CCNCC(=O)Nc1ccc(Oc2ccccc2)cc1,-2.52% (inactive)
9,COc1ccc(CNC(=O)CN(Cc2ccc(Cl)cc2)S(C)(=O)=O)cc1,-2.61% (inactive)
10,CCOc1ccccc1NC(=O)NC1CCCCCCC1,10.6% (inactive)
11,COc1ccc(NC(=O)c2c(SC)nsc2SC)cc1,-1.45% (inactive)
12,CC(=O)Cn1cnc2c(cnn2-c2ccccc2)c1=O,20.7% (active)
13,CC(=C1C(=O)c2ccccc2C1=O)N1CCN(c2ccccn2)CC1,4.62% (inactive)
14,Cc1ccc2nc(-c3ccncc3)cc(C(=O)Nc3ccc4c(c3)OCCO4)c2c1,7.28% (inactive)
15,Cc1nn(Cc2ccccc2)c(C)c1NS(=O)(=O)c1ccccc1,5.29% (inactive)
16,CCc1ccc(C(=O)COC(=O)c2ccco2)cc1,42.3% (active)
17,N#Cc1nc(Cc2ccccc2)oc1NCCc1ccccc1,39.2% (active)
18,N#Cc1nc(COc2ccc(-c3ccccc3)cc2)oc1NCc1cccnc1,9.29% (inactive)
19,COC(=O)C1=C(C)NC2=C(C(=O)c3ccccc32)C1c1ccc(-c2ccc(C(=O)O)cc2)o1 (stereo unspecified),28.7% (active)
20,COc1ccccc1CN1CCNC(=O)C1CC(=O)N(C)CC1CCOCC1 (stereo unspecified),-1.38% (inactive)
21,O=C(c1cc(-c2ccccc2O)on1)N1CCCC1,35% (active)
22,CC(C)C(=O)N1c2ccccc2NC2=C(C(=O)CCC2)C1c1ccc(N(C)C)cc1 (stereo unspecified),21.8% (active)
23,COc1cccc(CNC(=O)c2nnn(CC(=O)Nc3cc(C)ccc3C)c2N)c1,7.9% (inactive)
24,O=C(c1cc(-c2cccc(O)c2)on1)N1CCc2ccccc2C1,7.88% (inactive)

row,Compound,max response
1,O=C(CC1Nc2ccccc2NC1=O)Nc1ccccc1 (stereo unspecified),31% (active)
2,COc1ccc(S(=O)(=O)Nc2ccc3c(c2)OCO3)cc1Cl,1.12% (inactive)
3,COc1ccc(S(=O)(=O)/N=C2\C=C(NS(=O)(=O)c3ccccc3)C(=O)c3ccccc32)cc1,13.7% (inactive)
4,O=c1[nH]nc(SCCS(=O)(=O)c2ccc(F)cc2)n1-c1ccccc1C(F)(F)F,-1.24% (inactive)
5,COc1ccc(CNc2c(CO)cnc3c2cnn3C)cc1,8.91% (inactive)
6,Cc1nn(CC(=O)Nc2ccc3c(c2)nc(CN2CCCCC2)n3C)c(=O)c2ccccc12,9.68% (inactive)
7,Cc1cc(C)c[n+](-c2nc3ccccc3nc2[N-]S(=O)(=O)c2cccs2)c1,-0.756% (inactive)
8,O=C(NCCN1C(=O)S/C(=C\c2cccnc2)C1=O)c1ccc(S(=O)(=O)N2CCCC2)cc1,7.82% (inactive)
9,COCc1cc(=O)n2[nH]c(C)c(-c3ccccc3)c2n1,1.24% (inactive)
10,CCOc1c(OC)cccc1C(=O)NCC1(c2ccccc2)CCCC1,-2.45% (inactive)
11,CCN(CC)S(=O)(=O)c1ccc(N(C)CCc2ccc(OC)c(OC)c2)nc1,-1.93% (inactive)
12,Cc1cccc(NC(=O)c2ccc(COc3ccccc3[N+](=O)[O-])o2)n1,9.42% (inactive)
13,CC(C)NS(=O)(=O)c1ccc(NC(=O)C2CCCCC2)cc1,-0.865% (inactive)
14,COc1ccccc1CCNS(=O)(=O)c1cn(C)nc1C,1.23% (inactive)
15,CN(C)CCn1c(=S)[nH]c2ccc(Cl)cc2c1=O,-5.79% (inactive)
16,COc1ccc(NC(=S)NC2CCS(=O)(=O)C2)cc1 (stereo unspecified),-3.34% (inactive)
17,C=CCNc1ncnc2ccc(Br)cc12,-5.1% (inactive)
18,CCCCCc1ccc(-c2ccc(OCC)cc2)nc1,15.6% (active)
19,CC(C)NS(=O)(=O)c1ccc(OCC(=O)NC2CCCCCC2)cc1,1.29% (inactive)
20,CCC(=O)Nc1ccc(C(=O)Nc2cc(C)on2)cc1,17.5% (active)
21,CCC1C/C(=C/c2cccs2)C(=O)/C(=C/c2cccs2)C1 (stereo unspecified),-1.72% (inactive)
22,Cc1cc(=O)[nH]c2nnnn12,4.1% (inactive)
23,CCOC(=O)c1c(C)[nH]c(C(=O)NCc2ccccc2OC)c1C,17% (active)
